Measurements reported in PubChem BioAssay AID1159580 (chemical genetic matrix, 2015).
Several values for one entry are separate records, joined by “and”; a condition that tells them apart may be missing. Identical values can stand only once. Hit rate of the full screen: of about 5,500 compounds, about 2,000 (36%) were called active. Another 18% or so got no clear call; they are omitted. Rule as the data show it: active = normalized growth mostly below about 0.91 (no sharp cut-off); inconclusive = no clear call, values can overlap the other calls; inactive = mostly above about 0.92. The list shows a part of the results.

Assay: chemical genetic growth profiling, strain panel (AID 1159580);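 also: tested at 20 µM; growth read once vehicle control cultures reached saturation at 30 °C; 1 = growth at the plate median or of vehicle wells; lower values mean less growth of the strain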
Details: S. cerevisiae deletion strains, growth OD

Measured: normalized growth

O=c1ccc2cc(O[C@@H]3O[C@H](CO)[C@@H](O)[C@H](O)[C@H]3O)c(O)cc2o1
inactive: locus YAL013W, strain DEP1, hits give low values 1.04 | locus YAL021C, strain ccr4, hits give low values 0.991 | locus YAL026C, strain drs2, hits give low values 0.997 | locus YAL030W, strain snc1, hits give low values 0.971 | locus YBL061C, strain skt5, hits give low values 0.972 | locus YBR009C, strain hhf1, hits give low values 1.01 | locus YBR021W, strain FUR4, hits give low values 1.06 | locus YBR023C, strain chs3, hits give low values 0.983 | locus YBR171W, strain sec66, hits give low values 0.956 | locus YBR229C, strain ROT2, hits give low values 1.02 | locus YBR231C, strain swc5, hits give low values 0.982 | locus YBR279W, strain paf1, hits give low values 0.988 | locus YCL011C, strain gbp2, hits give low values 0.99 | locus YCL016C, strain dcc1, hits give low values 0.999 | locus YCL029C, strain bik1, hits give low values 0.998 | locus YCL061C, strain MRC1, hits give low values 0.983 | locus YCL069W, strain vba3, hits give low values 0.977 | locus YCR088W, strain abp1, hits give low values 0.978 | locus YDL005C, strain med2, hits give low values 0.958 | locus YDL035C, strain GPR1, hits give low values 1.04 | locus YDL040C, strain nat1, hits give low values 0.976 | locus YDL074C, strain BRE1, hits give low values 1.02 | locus YDL101C, strain DUN1, hits give low values 1.01 | locus YDL134C, strain PPH21, hits give low values 1.02 | locus YDL185W, strain tfp1, hits give low values 1 | locus YDL192W, strain arf1, hits give low values 0.991 | locus YDR001C, strain nth1, hits give low values 0.987 | locus YDR069C, strain doa4, hits give low values 0.977 | locus YDR101C, strain arx1, hits give low values 0.995 | locus YDR137W, strain rgp1, hits give low values 1 | locus YDR159W, strain sac3, hits give low values 0.978 | locus YDR162C, strain NBP2, hits give low values 1.04 | locus YDR195W, strain ref2 0.875 | locus YDR297W, strain sur2, hits give low values 0.988 | locus YDR318W, strain mcm21, hits give low values 0.999 | locus YDR334W, strain swr1, hits give low values 0.982 | locus YDR335W, strain msn5, hits give low values 0.995 | locus YDR388W, hits give low values 0.986 | locus YDR392W, strain spt3, hits give low values 1.02 | locus YDR502C, strain sam2, hits give low values 0.993 | locus YEL003W, strain gim4, hits give low values 0.986 | locus YEL037C, strain rad23, hits give low values 0.982 | locus YEL061C, strain CIN8 (second series), hits give low values 0.974 | locus YEL061C, strain CIN8, hits give low values 1.01 | locus YER015W, strain faa2, hits give low values 0.992 | locus YER016W, strain bim1, hits give low values 0.983 | locus YER110C, hits give low values 0.99 | locus YER111C, strain swi4, hits give low values 0.961 | locus YER155C, strain BEM2 (second series), hits give low values 0.927 | locus YER155C, strain BEM2, hits give low values 1 | locus YER167W, strain BCK2, hits give low values 1.02 | locus YFR010W, strain ubp6, hits give low values 0.974 | locus YGL078C, strain dbp3, hits give low values 0.997 | locus YGL086W, strain mad1, hits give low values 0.979 | locus YGL167C, strain pmr1, hits give low values 0.964 | locus YGL173C, strain kem1, hits give low values 0.977 | locus YGL227W, strain vid30, hits give low values 0.981 | locus YGL240W, strain doc1, hits give low values 0.981 | locus YGL248W, strain PDE1, hits give low values 1.03 | locus YGL253W, strain hxk2, hits give low values 0.994 | locus YGR135W, strain pre9, hits give low values 0.995 | locus YGR252W, strain gcn5, hits give low values 0.997 | locus YHR013C, strain ard1, hits give low values 0.963 | locus YHR027C, strain rpn1, hits give low values 0.978 | locus YHR030C, strain SLT2, hits give low values 1.01 and 1.03 | locus YHR079C, strain IRE1 (second series), hits give low values 0.99 | locus YHR079C, strain IRE1, hits give low values 1.02 | locus YHR094C, strain hxt1, hits give low values 0.995 | locus YHR129C, strain ARP1, hits give low values 1.02 | locus YHR142W, strain chs7, hits give low values 0.982 | locus YHR200W, strain rpn10, hits give low values 0.999 | locus YIL066C, strain RNR3, hits give low values 1.05 | locus YIL073C, strain SPO22, hits give low values 1.02 | locus YIL125W, strain kgd1, hits give low values 0.995 | locus YIR030C, strain dcg1, hits give low values 0.986 | locus YJL092W, strain hpr5, hits give low values 0.994 | locus YJL095W, strain BCK1 (second series), hits give low values 0.973 | locus YJL095W, strain BCK1, hits give low values 1.01 and 1.02 | locus YJL115W, strain asf1, hits give low values 0.971 | locus YJL129C, strain trk1, hits give low values 0.993 | locus YJL134W, strain LCB3, hits give low values 1.01 | locus YJL154C, strain vps35, hits give low values 0.98 | locus YJL164C, strain tpk1, hits give low values 0.991 | locus YJL166W, strain qcr8, hits give low values 0.962 | locus YJL168C, strain set2, hits give low values 0.987 | locus YJL187C, strain SWE1 (second series), hits give low values 1.01 | locus YJR043C, strain POL32, hits give low values 1.04 | locus YJR066W, strain TOR1, hits give low values 0.954 | locus YKL009W, strain mrt4, hits give low values 0.978 | locus YKL068W, hits give low values 1 | locus YKL085W, strain MDH1 (second series), hits give low values 0.996 | locus YKL085W, strain MDH1, hits give low values 0.996 | locus YKL160W, strain elf1, hits give low values 0.992 | locus YKR001C, strain vps1, hits give low values 0.983 | locus YKR026C, strain gcn3, hits give low values 0.964 | locus YKR091W, strain srl3, hits give low values 0.971 | locus YLL001W, strain dnm1, hits give low values 0.962 | locus YLL026W, hits give low values 0.988 | locus YLL041C, strain sdh2, hits give low values 0.971 | locus YLR027C, strain aat2, hits give low values 0.983 | locus YLR039C, strain RIC1, hits give low values 1.03 | locus YLR058C, strain SHM2, hits give low values 1.02 | locus YLR102C, strain apc9, hits give low values 1 | locus YLR113W, strain HOG1, hits give low values 1.01 | locus YLR221C, strain rsa3, hits give low values 1.03 | locus YLR258W, strain gsy2, hits give low values 0.973 | locus YLR262C, strain YPT6 (second series), hits give low values 0.955 | locus YLR262C, strain YPT6, hits give low values 1.08 | locus YLR268W, strain sec22, hits give low values 0.989 | locus YLR320W, strain mms22, hits give low values 0.984 | locus YLR330W, strain CHS5, hits give low values 1.02 | locus YLR342W, strain FKS1 (second series), hits give low values 1.03 | locus YLR342W, strain FKS1, hits give low values 0.973 | locus YLR357W, strain rsc2, hits give low values 0.96 | locus YLR370C, strain arc18, hits give low values 0.989 | locus YLR371W, strain rom2, hits give low values 0.993 | locus YLR384C, strain iki3, hits give low values 0.97 | locus YLR418C, strain cdc73, hits give low values 1.03 | locus YML016C, strain PPZ1, hits give low values 1.02 | locus YML032C, strain rad52, hits give low values 1.01 | locus YML120C, strain ndi1, hits give low values 0.978 | locus YML124C, strain tub3, hits give low values 0.991 | locus YMR058W, strain fet3, hits give low values 0.978 | locus YMR078C, strain ctf18, hits give low values 0.99 | locus YMR125W, strain sto1, hits give low values 0.97 | locus YMR129W, hits give low values 0.991 | locus YMR205C, strain PFK2, hits give low values 0.962 | locus YMR223W, strain ubp8, hits give low values 0.99 | locus YMR231W, strain pep5, hits give low values 0.971 | locus YMR307W, strain GAS1, hits give low values 1.09 | locus YNL067W, strain RPL9B, hits give low values 1.01 | locus YNL071W, strain lat1, hits give low values 0.993 | locus YNL128W, strain TEP1, hits give low values 1.03 | locus YNL183C, strain NPR1, hits give low values 0.962 | locus YNL209W, strain ssb2, hits give low values 0.993 | locus YNL233W, strain BNI4, hits give low values 1.01 | locus YNL248C, strain rpa49, hits give low values 1.01 | locus YNL250W, strain rad50, hits give low values 1.02 | locus YNL271C, strain bni1, hits give low values 0.993 | locus YNL298W, strain CLA4, hits give low values 0.985 | locus YNL307C, strain MCK1, hits give low values 1 | locus YNL322C, strain KRE1 (second series), hits give low values 0.947 | locus YNR049C, strain mso1, hits give low values 0.973 | locus YNR052C, strain pop2, hits give low values 0.994 | locus YOL012C, strain htz1 0.76 | locus YOL147C, strain pex11, hits give low values 0.996 | locus YOR001W, strain rrp6, hits give low values 0.987 | locus YOR061W, strain CKA2, hits give low values 1.02 | locus YOR069W, strain VPS5, hits give low values 1.01 | locus YOR070C, strain gyp1, hits give low values 0.981 | locus YOR080W, strain dia2, hits give low values 0.948 | locus YOR083W, strain WHI5, hits give low values 0.981 | locus YOR106W, strain vam3, hits give low values 0.97 | locus YOR136W, strain idh2, hits give low values 0.991 | locus YOR144C, strain elg1, hits give low values 0.999 | locus YOR184W, strain ser1, hits give low values 0.997 | locus YOR231W, strain MKK1, hits give low values 1.04 | locus YOR265W, strain rbl2, hits give low values 0.984 | locus YOR270C, strain vph1, hits give low values 1 | locus YOR290C, strain snf2, hits give low values 1 | locus YOR316C, strain cot1, hits give low values 0.991 | locus YPL051W, strain arl3, hits give low values 0.99 | locus YPL078C, strain atp4, hits give low values 0.962 | locus YPL106C, strain sse1, hits give low values 0.962 | locus YPL240C, strain hsp82, hits give low values 0.968 | locus YPL241C, strain CIN2, hits give low values 1.01 | locus YPL256C, strain CLN2, hits give low values 1.02 | locus YPR119W, strain clb2, hits give low values 0.99 | locus YPR141C, strain kar3, hits give low values 0.996 | locus YPR163C, strain tif3, hits give low values 0.987 | locus YPR167C, strain met16, hits give low values 0.986 | strain wtn01, hits give low values 0.997
